In the library only some 21% were active in any assay of this set; here they are far more common.
IL1B secr inh = blocks inflammasome-driven IL-1 beta release; THP-1 LPS/ATP IL-1B secretion, AlphaLISA, 16 h; stronger effect = lower value; activity change, % at 57.5 µM; 360,000 tested, 4.7% active; in the data active means activity change below about -50%; inconclusive means mostly about -30% to -49%
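THP-1 cells pretreated 1 hr with compounds (up to 57.5 uM final), then stimulated with LPS (250 ng/mL final) plus ATP (1.25 mM final); secreted IL-1B measured by AlphaLISA after 16 hr, decreased signal indicating inhibition.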
VP16 counter = inhibits Gal4-VP16 luciferase reporter, ROR gamma counter-screen. Drosophila S2 Gal4-VP16 UAS-luciferase, luminescence, 20 h. Potency, µM (titrated, usually from 53.6 µM), actives largely listed as inhibitors. 310,000 tested, 3.5% active. AID 2546;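 further: Gal4-VP16 expression switched on by copper sulfate through the metallothionein promoter; nearly all actives have a fitted effect of over 50% in size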
DT40 TDP1 no CPT = qHTS for Inhibitors of human tyrosyl-DNA phosphodiesterase 1 (TDP1): qHTS in cells in absence of CPT; DT40 Tdp1-/- hTDP1 cells, no CPT, ATP luminescence, 48 h; 420,000 tested, 15% active; Potency, µM (highest dose often 46.2 µM), hits mostly inhibitors; further: nearly all actives have a fitted effect of over 55% in size
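Seeded 400 DT40-hTDP1 cells/well (vehicle DMSO, no 20 nM CPT); pinned compounds; ≥48 hr at 37 °C; CellTiter-Glo luminescence as viability measure.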
TDP1 cell CPT = DT40-hTDP1 cell growth loss with CPT; chicken DT40 Tdp1-/-;hTDP1 cells + 20 nM CPT, ATP luminescence, 48 h; Potency, µM (doses to about 46.2 µM), hits mostly inhibitors; 420,000 tested, 12% active; further: nearly all actives have a fitted effect of over 55% in size
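Cell growth measured by CellTiter-Glo luminescence after a minimum 48 h, 37 C compound exposure with 20 nM CPT in Tdp1-knockout DT40 cells stably expressing hTDP1, seeded 400/well; qHTS titration format.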
RORg inh = ROR gamma (mouse) transcription inhibition | P51450 | Drosophila S2 Gal4-RORgamma UAS-luciferase reporter, 20 h | Potency, µM (doses to about 53.6 µM), usual class: inhibitors | 310,000 tested, 5.4% active | AID 2551; further: nearly all actives have a fitted effect of over 60% in size
Target sequence (P51450 whole entry, looked up, the tested form may be a part): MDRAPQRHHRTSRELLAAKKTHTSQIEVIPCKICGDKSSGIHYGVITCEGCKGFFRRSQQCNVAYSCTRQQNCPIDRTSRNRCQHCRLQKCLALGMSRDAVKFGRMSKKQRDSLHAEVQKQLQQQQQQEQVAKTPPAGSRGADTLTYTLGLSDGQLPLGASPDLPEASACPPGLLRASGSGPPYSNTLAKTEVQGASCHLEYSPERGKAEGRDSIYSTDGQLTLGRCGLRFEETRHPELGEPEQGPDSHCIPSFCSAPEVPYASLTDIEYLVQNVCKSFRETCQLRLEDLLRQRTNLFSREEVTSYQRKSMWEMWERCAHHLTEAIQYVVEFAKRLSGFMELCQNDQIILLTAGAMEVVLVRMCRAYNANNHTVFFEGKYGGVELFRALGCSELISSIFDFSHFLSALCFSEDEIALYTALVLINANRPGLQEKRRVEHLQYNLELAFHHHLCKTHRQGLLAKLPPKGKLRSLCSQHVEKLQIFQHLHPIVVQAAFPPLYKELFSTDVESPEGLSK
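ROR gamma transcriptional activity was tracked as Gal4-UAS luciferase output in stably transfected Drosophila Schneider cells, with compound added 1 hr before 700 uM copper sulfate induction and a 20 hr ambient-temperature incubation.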
ELG1 repair inh = inhibitors of ELG1-dependent DNA repair in HEK293T cells; HEK293T ELG1-luciferase reporter, luminescence, 16 h; DNA damage induced by 5-fluorouridine; Potency, µM (top dose mostly 46.1 µM), hits mostly inhibitors; 330,000 tested, 2.3% active; further: nearly all actives have a fitted effect of over 55% in size
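DMSO vehicle served as the neutral condition. Each well held 2,000 cells given 5-fluorouridine plus compound; after 16 hr at 37 °C/5% CO2, ONE-Glo was added and luciferase measured 30 min later.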
A number is an active result. Unless noted, the call rests on the fitted dose curve; in most records, active means well fitted curve in the direction sought with a large enough effect; inconclusive means small, poorly fitted or top-dose-only effect, or another doubt; inactive means no such curve, though single readings can be large; an effect the other way counts as inactive or inconclusive.

For CN(C)c1ccc(CNC(=O)C2CCN(c3nnc(-n4cccc4)s3)CC2)cc1 the results were DT40 TDP1 no CPT inconclusive and TDP1 cell CPT inactive.
Screening CCN(CC)c1ccc(NC(=O)C(C)C)cc1 returned IL1B secr inh inactive, VP16 counter inactive, DT40 TDP1 no CPT inactive, TDP1 cell CPT inactive, RORg inh inactive and ELG1 repair inh inconclusive.
`Cc1c(Cl)cccc1N/C(SCC(=O)N1CCCCCC1)=C(/C#N)c1nc2ccccc2s1` gave IL1B secr inh -94, VP16 counter inactive, DT40 TDP1 no CPT 12µM, TDP1 cell CPT 12µM, RORg inh 8.9µM and ELG1 repair inh inconclusive.
For CC(C)(C)S(=O)(=O)/C(C#N)=N/Nc1ccc(C#N)cc1 the results were IL1B secr inh inactive, VP16 counter inactive, DT40 TDP1 no CPT inconclusive, TDP1 cell CPT inconclusive, RORg inh inconclusive and ELG1 repair inh 18.3µM.
For COc1ccccc1/C=C/C(=O)NC(=S)N1CCN(C)CC1 the results were IL1B secr inh inactive, VP16 counter 16µM, DT40 TDP1 no CPT inactive, TDP1 cell CPT inactive, RORg inh 11µM and ELG1 repair inh inactive.
Screening CCCCN(C(=O)C(C)Oc1cccc(Cl)c1)c1c(N)n(CCC)c(=O)[nH]c1=O (stereo unspecified) returned IL1B secr inh inactive, DT40 TDP1 no CPT inactive, TDP1 cell CPT inactive and ELG1 repair inh inactive.
For Cc1cccc(NC(=S)NNC(=O)Cc2ccccc2)c1 the results were IL1B secr inh inactive, VP16 counter inconclusive, DT40 TDP1 no CPT inactive, TDP1 cell CPT inactive, RORg inh 11µM and ELG1 repair inh inactive.
`Cn1c(CCNS(=O)(=O)c2ccccc2)nc2cc([N+](=O)[O-])ccc21` gave IL1B secr inh inactive, VP16 counter inactive, DT40 TDP1 no CPT inactive, TDP1 cell CPT inconclusive, RORg inh inactive and ELG1 repair inh inactive.
Cc1onc(-c2ccccc2Cl)c1C(=O)Nc1ccccc1C(=O)NC(C)C was read as IL1B secr inh inconclusive, VP16 counter inactive, DT40 TDP1 no CPT 2.3µM, TDP1 cell CPT 3.3µM, RORg inh inactive and ELG1 repair inh inconclusive.
Screening Cc1cccc(-c2nc3c(c(SCC(=O)N(C)C)n2)CCCC3)c1 returned IL1B secr inh inactive, VP16 counter inactive, DT40 TDP1 no CPT 16.4µM, TDP1 cell CPT inconclusive, RORg inh inconclusive and ELG1 repair inh inconclusive.
For O=C1C2C3CCCC3=C3CCCC3C2C(=O)N1c1cccc(Cl)c1 (stereo unspecified) the results were IL1B secr inh inactive, VP16 counter inactive, DT40 TDP1 no CPT inactive, TDP1 cell CPT inactive, RORg inh inactive and ELG1 repair inh inactive.
Screening COc1cc2nc(NCCc3ccccc3)n3nc(-c4cccnc4)nc3c2cc1OC returned DT40 TDP1 no CPT inactive and TDP1 cell CPT inactive.
CCc1ccc(NC(=O)c2cc(CN3CCOCC3)on2)cc1 was read as DT40 TDP1 no CPT inconclusive and TDP1 cell CPT inactive.
Screening CCC(=O)NC(c1ccc(C)cc1)c1ccc2cccnc2c1O (stereo unspecified) returned IL1B secr inh inactive, VP16 counter 2.82µM, DT40 TDP1 no CPT 4.61µM, TDP1 cell CPT 4.11µM, RORg inh 2.24µM and ELG1 repair inh inconclusive.
For C[C@@]12CCC3c4ccc(O)cc4CCC3C1CCC2O (stereo partly specified) the results were VP16 counter inactive, DT40 TDP1 no CPT inconclusive, TDP1 cell CPT inconclusive and RORg inh inconclusive.
For CCOC(=O)c1[nH]c2ccc(OCC)cc2c1NC(=O)CN1CCN(c2ccccn2)CC1 the results were IL1B secr inh inactive, VP16 counter inactive, DT40 TDP1 no CPT 16µM, TDP1 cell CPT inconclusive, RORg inh inconclusive and ELG1 repair inh inconclusive.
For OC(C#Cc1ccccn1)c1cccs1 (stereo unspecified) the results were IL1B secr inh -95.1, VP16 counter 4.47µM, DT40 TDP1 no CPT 16.4µM, TDP1 cell CPT 18.4µM, RORg inh 10µM and ELG1 repair inh inconclusive.
